According to the supplement of paper PMC10338343:
± gives the standard deviation.

Each sequence was assayed on MILI (PIWIL2) piRISC loaded with piRNA #1 (26 nt) (assay: pre-steady-state target cleavage rate (min^-1); guide: piRNA #1 5'p-UGAGGUAGUAGGUUGUAUAGUAUCCA; MIWI and MILI are mouse PIWI proteins and EfPiwi is from a freshwater sponge; tags in brackets are library labels; higher = faster piRNA-guided slicing of the target). Details: auxiliary factor: 500 nM mouse GTSF1.
Outline: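 At 33 °C in HEPES–potassium acetate buffer, a transcribed, DNA-blocked target RNA library […] was exposed for 0–8 or 0–960 min to 1 nM active affinity-purified piRISC carrying a single synthetic guide, with or without 500 nM GTSF1 partner protein. Uncleaved targets were sequenced and normalised to depth and to weakly complementary targets. With three trials pooled and k3 capped at 0.0001 min^-1, a burst-and-steady-state fit produced the pre-steady-state cleavage rate.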
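Note: 1 nM active piRISC with 0.1 nM target library at 33 °C single turnover.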

| Sequence | pre-steady-state target cleavage rate |
| --- | --- |
| GGAGAGGAUACUAUACUACCUACUACCACA | 0.171 ± 0.016 |
| GGAGACCAUACUAUACAAACCUACUACCUCA | 0.0045 ± 0.003 |
| GGAGACCUAUGAUAUGUACCUACUGACCUCA | < 0.0001 |
| GGAGACCUAUGAAUACAACCUUCUACCUCA | 0.00275 ± 0.0024 |
| GGAGACGAUACUAAAGAACCUACUACCUCA | 0.166 ± 0.011 |
| GGAGACGAUACUAUACAACCUACUAACUCA | 0.0612 ± 0.016 |
| GGAGAGGAUACAAUUCAACCUACUACCUCA | 0.174 ± 0.012 |
| GGAGACCUAACUAUACAUCCUACUACGUCA | 0.173 ± 0.052 |
| GGAGACCAUACUAUUGAACCUACUACCUCA | 0.153 ± 0.013 |
| GGAGACCAUACAAUACAACCUACUACCACA | 0.177 ± 0.022 |
| GGAGACCUAUGUAUACAACCUACUUCGUCA | 0.0106 ± 0.0032 |
| GGAGACCUUACUAUACAACCUACUUACCUCA | 0.158 ± 0.013 |
| GGAGACCUUACUAUUCAACCUACAACCUCA | 0.12 ± 0.013 |
| GGAGACCUAUGUAAACAACCUACAACCUCA | 0.0135 ± 0.0041 |
| GGAGACCUAACUAUACAACCUACAACCACA | 0.0203 ± 0.012 |
| GGAGACCUAUCUAUACAACCUACUUCCUCA | 0.0646 ± 0.012 |
| GGAGACCUUAUUAUACAACCUACUACCUCA | 0.14 ± 0.011 |
| GGAGACCUAUGUAUACAAGCAACUACCUCA | 0.0055 ± 0.0022 |
| GGAGACCUAACUAUAUCAACCUACUACCUCA | 0.00944 ± 0.004 |
| GGAGACCUAUCUAUACAACCUACUACCAUCA | 0.123 ± 0.016 |

| Sequence | pre-steady-state target cleavage rate |
| --- | --- |
| GGAGACCUAUGUUUACAACCUACUACCUGA | 0.00584 ± 0.0023 |
| GGAGACCAUACUAUUCUACCUACUACCUCA | 0.178 ± 0.017 |
| GGAGACCUAUGUAUACAACCUACAUCCUCA | 0.00671 ± 0.0026 |
| GGAGACCUUACAAUUCAACCUACUACCUCA | 0.102 ± 0.013 |
| GGAGACCUAUGUAGACAACCUACUACCUCA | 0.0173 ± 0.0042 |
| GGAGACCUAUCUAUAUAACCUACUACCUCA | 0.0723 ± 0.0089 |
| GGAGACCUAUGAUAUGUUCCUACUACCUCU [g2:g12:cont:t1U] | < 0.0001 |
| GGAGACCUAACUAAACAUCCUACUACCUCA | 0.216 ± 0.036 |
| GGAGACCUAUGUAUACAACCUACUACUUCA | 0.0634 ± 0.0075 |
| GGAGACCUAUCUAUUCAACCUACAACCUCA | 0.0889 ± 0.011 |
| GGAGACCAUACUUUAGAACCUACUACCUCA | 0.134 ± 0.013 |
| GGAGACCUAUGAAUAACAACCUACUACCUCA | 0.00368 ± 0.0026 |
| GGAGACCUUACUAUAGAACGUACUACCUCA | 0.0109 ± 0.0021 |
| GGAGACCUUACUAUACAACCUACUACUCUCA | 0.242 ± 0.025 |
| GGAGACCUAUGAUAUGUACCAUCUACCUCA | < 0.0001 |
| GGAGACCUUAGUAUACAACCUACUUCCUCA | 0.0515 ± 0.014 |
| GGAGACCUAUGAUAUGUUGCUACAACCUGA | < 0.0001 |
| GGAGAGGAUACUAUUGUACCUACUACCUCA | 0.131 ± 0.0096 |
| GGAGACCUAUGAUUACAACCUACUAUCCUCA | 0.00664 ± 0.0027 |
| GGAGACCUAACUAUACAACCUACCUACCUCA | 0.0837 ± 0.018 |
